Shown are actives, neighbours in structure and some others; about 3.6% of the full set was active somewhere.
LGR2 antag: inhibitors of bursicon-induced Drosophila LGR2 receptor cAMP signaling; HEK293 LGR2, CRE-luciferase, bursicon-stimulated, 4 h; inhibition, % at 9.99 µM; 380,000 tested, 0.35% active;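 active = drop in luminescence signal, shown as inhibition above about 50% in the replicate tests, limit read from the data, passing the limit was not always enough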;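 also: agonist challenge used bursicon conditioned medium at about half maximal strength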
KKLEB cytotox: CF airway cell cytotoxicity counter-screen; AID 602141; 360,000 tested, 0.36% active; activity change (cytotoxicity), % at 5 µM; KKLEB CF airway cells viability, ATPlite luminescence, overnight; active compounds read low; cells stimulated with P. aeruginosa culture filtrate;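 active = corrected activity change at or below -50% at 5 µM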
CF NFkB inh: blocks PAF-induced NF-kB reporter in cystic fibrosis cells | KKLEB NF-kB-GFP reporter, GFP fluorescence overnight | inhibition, % at 5 µM | 360,000 tested, 0.86% active;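 active = at least 50% inhibition at 5 µM, scaled per plate between neutral and stimulator controls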;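 also: PAF is a Pseudomonas aeruginosa culture filtrate used as stimulus; plate controls were PAF-stimulated DMSO wells for no effect and unstimulated DMSO wells for full effect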
Mdm2 MdmX PPI: disrupts the human Mdm2-MdmX interaction. SaOS-2 split-luciferase Mdm2/MdmX complementation, luminescence. inhibition, % at 8 µM. O15151+Q00987. 330,000 tested, 3% active;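 active = inhibition of at least 50% at 8 µM in the primary screen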
HSP90 refold inh: blocks HSP90-mediated luciferase refolding in reticulocyte lysate; inhibition, % at 5.6 µM; 290,000 tested, 0.91% active; Rabbit reticulocyte lysate, luciferase refolding luminescence, 3 h;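 active = inhibition above the screen-wide mean plus 3 SD, computed separately per campaign, cut at about 16% in these data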;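 also: 0% = DMSO wells and 100% = 60 µM geldanamycin wells; inhibitors lower the luminescence because luciferase stays unfolded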
Peg3 prom inh: Peg3 promoter activity inhibition; 360,000 tested, 1.7% active; HeLa PEG-Prom luciferase reporter, luminescence, overnight; inhibition, % at 20 µM; AID 588405;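 active = inhibition of at least 50% at 20 µM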
Mdm2 MdmX conf: confirmation of human Mdm2/MdmX interaction inhibitors; shares compounds with Mdm2 MdmX PPI; 10,000 tested, 55% active; inhibition, % at 8 µM; Mdm2-MdmX binding, luminescent assay; in the data active = inhibition above about 40%
FLuc counter: inhibits full-length luciferase, flagging false Mdm2/MdmX hits. shares compounds with Mdm2 MdmX PPI. SaOS-2 full-length luciferase counterscreen, luminescence. 6,200 tested, 77% active. inhibition, % at 8 µM;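 active = mean inhibition at 8 µM reaching about 37%, which flags the compound as non-specific, limit read from the data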;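 also: p53-null SaOS-2 cells with luciferase driven by a doxycycline-inducible promoter; compound on cells about two nights before reading with doxycycline added after day one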
* hit, by the source's call.

Screening COc1ccc(-c2cc(-c3ccccc3)nc(SCC(=O)Nc3nccs3)c2C#N)cc1 returned LGR2 antag -30, KKLEB cytotox -29, CF NFkB inh 11, Mdm2 MdmX PPI 75*, HSP90 refold inh 1, Peg3 prom inh 10 and Mdm2 MdmX conf 14.
COc1ccc(NC(=O)N(C)C[C@@H]2Oc3ccc(NS(=O)(=O)c4cn(C)cn4)cc3CC(=O)N([C@@H](C)CO)C[C@@H]2C)cc1 was read as LGR2 antag 5.
`O=C(NCCc1ccccc1)[C@H]1[C@H](CO)[C@H]2Cn3c(cccc3=O)[C@@H]1N2C(=O)C1CCC1` gave LGR2 antag 1.
Cc1ccc(C(=O)c2cn(-c3ccc(F)c(Cl)c3)nn2)cc1 was read as KKLEB cytotox 4, CF NFkB inh 5, Mdm2 MdmX PPI 39, HSP90 refold inh -3 and Peg3 prom inh -53.
For COc1cccc(-c2sc3ccc(OC)cc3c2-c2ccc(OCCN3CCCC3)cc2)c1 the results were KKLEB cytotox -8, CF NFkB inh 12, Mdm2 MdmX PPI 69*, Peg3 prom inh 97*, Mdm2 MdmX conf 33 and FLuc counter 28.
Screening O=C(Nc1ccc(-c2csc(Nc3ccc(Cl)cc3)n2)cc1)c1cc([N+](=O)[O-])cc(C(F)(F)F)c1 returned LGR2 antag 14, KKLEB cytotox -22, CF NFkB inh 26, Mdm2 MdmX PPI 71*, Peg3 prom inh 47 and Mdm2 MdmX conf 11.
`C=C(C)COc1ccc(-c2[nH]ncc2-c2ccc(Br)cc2)c(O)c1` gave LGR2 antag 2, KKLEB cytotox -6, CF NFkB inh -4, Mdm2 MdmX PPI 60*, HSP90 refold inh -3, Peg3 prom inh 36, Mdm2 MdmX conf 62* and FLuc counter 44*.
For COc1cccc2c1C(=O)c1c(O)c3c(c(O)c1C2=O)C[C@](O)(C(C)=O)C[C@H]3O[C@@H]1C[C@@H](N)[C@@H](O)[C@@H](C)O1 the results were LGR2 antag 1, KKLEB cytotox 16, CF NFkB inh 65*, Mdm2 MdmX PPI 100*, Peg3 prom inh 105*, Mdm2 MdmX conf 100* and FLuc counter -1.
`COc1cc(NC(=O)COC(=O)c2[nH]c(C)c(C(C)=O)c2C)cc(OC)c1` gave LGR2 antag 12, KKLEB cytotox 5, CF NFkB inh -65, Mdm2 MdmX PPI 51*, Peg3 prom inh 11 and Mdm2 MdmX conf 24.
Screening N#Cc1c(-c2ccccc2)c(C#N)c2nc3ccccc3n2c1N returned LGR2 antag -7, KKLEB cytotox 6, CF NFkB inh 4, Mdm2 MdmX PPI 55*, HSP90 refold inh -1, Peg3 prom inh 33, Mdm2 MdmX conf 48* and FLuc counter 48*.
`Cc1onc(C(=O)N2CCN(C(c3ccccc3)c3ccccc3)CC2)c1[N+](=O)[O-]` gave LGR2 antag 12, KKLEB cytotox -3, CF NFkB inh 23, Mdm2 MdmX PPI 71*, HSP90 refold inh -3, Peg3 prom inh 2, Mdm2 MdmX conf 88* and FLuc counter 52*.
For C[C@@H]1CCCCO[C@@H](CN(C)Cc2ccc(C(F)(F)F)cc2)[C@H](C)CN([C@@H](C)CO)C(=O)c2cc(NS(C)(=O)=O)ccc2O1 the results were LGR2 antag 8.
`Cc1ccc(C2=NC(C(F)(F)F)(C(F)(F)F)c3c(n(-c4ccc(F)cc4)c(=O)[nH]c3=O)N2)cc1` gave LGR2 antag -8, KKLEB cytotox -10, CF NFkB inh 35, Mdm2 MdmX PPI 22, HSP90 refold inh 0 and Peg3 prom inh 42.
`CCCCCc1cc(=O)oc2c(C(CCN3CCCC(C)C3)c3ccc(OC)cc3)c(OC)cc(OC)c12` (stereo not drawn) gave LGR2 antag 25, KKLEB cytotox -22, CF NFkB inh 14, Mdm2 MdmX PPI 86*, Peg3 prom inh 96*, Mdm2 MdmX conf 42* and FLuc counter 50*.
Oc1ccccc1N1CCN(c2ncnc3scc(-c4ccc(F)cc4)c23)CC1 was read as LGR2 antag 7, KKLEB cytotox 9, CF NFkB inh 34, Mdm2 MdmX PPI 39, HSP90 refold inh 2 and Peg3 prom inh 49.
